Only some compounds are listed: those with a hit (about 17% of all), similar ones and a draw of the others.
ATXN2 expr inh: reduces ATXN2 reporter expression in HEK-293 cells. HEK-293 ATXN2-luciferase reporter, luminescence, 24 h. Potency, µM (top dose mostly 57 µM), inactives show top-dose activity change, negative = inhibition, hits mostly inhibitors. actives 0.72% (n = 360,000). AID 1745845; note: % is set by controls: 0 for no effect and ±100 for the full control effect; nearly all actives have a fitted effect of over 55% in size
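qHTS (up to 57 uM final) was run with 24 h compound exposure of reporter cells at 37 °C. Each well was multiplexed: SteadyGlo luminescence measured ATXN2-luciferase expression after a fluorogenic Gly-Phe-AFC viability readout (25 uM final).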
TGFb inhibitor: TGF-b pathway inhibition. HepG2 CAGA-GFP TGF-b/SMAD3 reporter, GFP fluorescence, 18 h; TGF-beta stimulated, 500 pg/mL final. Potency, µM (highest dose often 46.1 µM), for the others: top-dose activity, negative = inhibition, usual class: inhibitors. actives 1.2% (n = 410,000). AID 588855; note: % is set by controls: 0 for no effect and ±100 for the full control effect; nearly all actives have a fitted effect of over 65% in size
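HEPG2 CAGA-GFP, 1000 cells/well; 2 h settle, 37 C; cpd via pin tool; TGF-b 500 pg/mL final; 18 h, 37 C; GFP imaging ex488/em500-530; %Activity normalised to -TGF-b and +DMSO controls; CRC fit, curve class.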
ATXN viability: viability counter-screen for ATXN expression inhibitors | S2 cells (HEK-293 line with an ATXN2-luciferase reporter) viability, CellTiter-Fluor protease fluorescence, 24 h | Potency, µM (doses to about 56.7 µM), actives largely listed as cytotoxic | actives 0.49% (n = 400,000) | AID 651635; note: nearly all actives have a fitted effect of over 40% in size
HepG2 viability: HepG2 cytotoxicity, counter-screen for TGF-b inhibitors | HepG2 CAGA-GFP viability, ATP luminescence, 18 h | Potency, µM (series often up to 46.1 µM), for inactives: at the highest dose activity change, negative = cytotoxicity, usual class: cytotoxic | actives 0.76% (n = 410,000)
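HepG2 CAGA-GFP cells (1000/well, DMEM with 1% FBS) received compound, then TGF-beta at 500 pg/mL final, and were incubated 18 hours at 37 degrees C. Viability was read by CellTiter-Glo luminescence. Media-only wells were set as complete cell-killing and DMSO as no toxicity.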
TDP1 cell noCPT: qHTS for Inhibitors of human tyrosyl-DNA phosphodiesterase 1 (TDP1): qHTS in cells in absence of CPT. DT40 Tdp1-/- hTDP1 cells, no CPT, ATP luminescence, 48 h. Potency, µM (top dose mostly 46.2 µM), without a hit: at the top dose activity change, negative = growth inhibition, most hits filed as inhibitors. actives 15% (n = 420,000). AID 686978, 2013; note: % is set by controls: 0 for no effect and ±100 for the full control effect; nearly all actives have a fitted effect of over 55% in size
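Growth of hTDP1-complemented DT40 Tdp1-knockout cells is measured by ATP luminescence after at least 48 hr compound exposure at 37 °C, with DMSO substituting for the 20 nM CPT used in the parallel screen.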
DT40 TDP1 CPT: DT40-hTDP1 cell growth loss with CPT; chicken DT40 Tdp1-/-;hTDP1 cells + 20 nM CPT, ATP luminescence, 48 h; AID 686979; Potency, µM (highest dose often 46.2 µM), without a hit: top-dose activity change, negative = growth inhibition, most hits filed as inhibitors; actives 12% (n = 420,000); note: % is set by controls: 0 for no effect and ±100 for the full control effect; nearly all actives have a fitted effect of over 55% in size
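Chicken DT40 Tdp1-/- cells complemented with human TDP1, 400 cells/well, exposed to compounds plus 20 nM camptothecin for at least 48 h at 37 C; viability read as ATP content by CellTiter-Glo luminescence.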
* marks the source's active call; other numbers are inactive results; i = inactive; ? = inconclusive; nt = not tested or not shown; [ ] = dose if it differs, or a comment. Calls come from the whole dose curve; as a rule, active = well fitted curve in the direction sought with a large enough effect; inconclusive = small, poorly fitted or top-dose-only effect, or another doubt; inactive = no such curve, though single readings can be large; an effect the other way counts as inactive or inconclusive. Potency is the fitted concentration of half-maximal effect.

SMILES	ATXN2 expr inh	TGFb inhibitor	ATXN viability	HepG2 viability	TDP1 cell noCPT	DT40 TDP1 CPT
O=C1NC[C@H](Cc2ccc(O)cc2)N(C[C@@H]2CCCN2C[C@H](Cc2ccccc2)N2C[C@H](Cc3ccc(O)cc3)N(CCc3ccccc3)C(=O)C2=O)C1=O	0.4%	nt	i	nt	18.4µM*	?
COc1cc(C(C)=O)ccc1COc1ccc(C(=O)OCC(=O)NC2CCS(=O)(=O)C2)cc1OC (configuration not stated)	0.6%	2.7%	i	-0.8%	20.6µM*	?
COc1ccc(/C=C2\CCc3ccccc3C2=O)cc1OC	42.2%	?	i	9.4%	?	?
O=C(C1CCC(CNc2nc(=S)[nH]c3ccccc23)CC1)N1CCN(c2ccccn2)CC1 (configuration not stated)	-24.9%	?	i	-20.1%	18.4µM*	18.4µM*
CCOc1cc(CNCCO)cc(Br)c1OCc1ccc(Cl)cc1	-32.2%	?	i	-110.2%	?	25.9µM*
CCCN(CC(=O)Nc1ccccc1C)C(=O)/C=C/c1ccc(S(=O)(=O)N2CCCCCC2)cc1	3.6%	-2.0%	i	-6.9%	20.6µM*	?
CCc1ccccc1NC(=O)CCNS(=O)(=O)c1ccc2c(c1)CCC(=O)N2	6.1%	1.5%	i	12.2%	8.3%	-0.8%
CCc1ccc(-c2cc(C(F)(F)F)n3nc(C(=O)Nc4c(C)nn(Cc5ccc(F)cc5)c4C)cc3n2)s1	-11.1%	?	nt	0.7%	23.1µM*	?
COC(=O)c1ccc(N2NC(=O)/C(=C/c3ccc(OC)c(OC)c3)C2=O)cc1	nt	41.7%	i	17.7%	8.2%	1.6%
Cc1nc2ccc(Cl)cn2c1C(=O)NN	3.6%	8.5%	i	-8.1%	-18.7%	-3.1%
Cc1cccn2c(=O)c(/C=C(\C#N)S(=O)(=O)c3ccccc3)c(Oc3ccc(Cl)cc3)nc12	-35.3%	4.7%	?	-3.2%	18.4µM*	?
COc1ccccc1Cc1c(C(C)(C)C)nc2c3ccccc3ccn12	?	?	?	-14.9%	2.59µM*	3.26µM*
Cc1cc(C)c(-c2csc(NC(=O)C3=COCCO3)n2)cc1C	1.9%	-10.3%	?	-8.4%	20.6µM*	23.1µM*
CCOc1ccc(S(=O)(=O)N(CC(=O)NN=C2CCN(C)CC2)c2ccc(C)cc2)cc1	-5.4%	-31.5%	i	-36.9%	3.0%	-12.5%
CCOC(=O)C1(Cc2ccc(Cl)cc2)CCN(C(=O)c2sc(C)nc2C)CC1	-35.4%	?	i	-42.1%	9.2µM*	11.6µM*
CC(C)=C1C2CCC1C1C(=O)N(c3ccc(C)c(C)c3)C(=O)C21 (configuration not stated)	-13.7%	-13.1%	i	9.7%	-7.6%	-15.7%
CCCN(CCC)CCNC(=O)Cn1cnc2sc(C)c(S(=O)(=O)N3CCN(c4ccccc4OC)CC3)c2c1=O	4.3%	-21.9%	i	-11.2%	14.6µM*	?
CCN(CC(=O)NC(C)C)Cc1nc2sc3c(c2c(=O)[nH]1)CCC3	-3.4%	1.9%	i	-14.2%	4.61µM*	3.26µM*
CC(C)Oc1ccc(CNC(=O)Nc2ccc3c(c2)N(C)C(=O)c2ccccc2S3)cc1	nt	-2.6%	nt	-20.6%	23.1µM*	?
Cc1ccc(C(=O)CSc2nc3cc(C(=O)NC4CCCC4)ccc3c(=O)n2CC2CCCO2)cc1 (configuration not stated)	6.6%	-15.6%	i	-0.4%	-16.4%	-6.5%
C#CCN(C(=O)c1ccc(OC2CCN(Cc3ccccn3)CC2)cc1)C1CCCCC1	-11.0%	-15.8%	i	-4.7%	?	16.4µM*
COCCNC(=O)c1cc(-c2ccc(-c3ccccc3)cc2)nc2ccccc12	54.3%	0.0%	i	-17.2%	5.17µM*	11.6µM*
CC(C)C(=O)OCc1cc(=O)n2nc(C3CCCCC3)sc2n1	3.2%	-23.1%	i	-1.6%	-19.6%	6.5%
CC1(C(=O)NCC2CCCCC2)CCN1CCc1ccccc1 (configuration not stated)	-13.2%	?	?	-46.0%	?	?
CCCCNC(=O)c1cn(CC)c2cc(N3CCN(C)CC3)c(F)cc2c1=O	nt	-3.2%	i	-17.9%	-28.0%	-6.5%
SMILES	ATXN2 expr inh	TGFb inhibitor	ATXN viability	HepG2 viability	TDP1 cell noCPT	DT40 TDP1 CPT
COc1ccccc1NC(=O)c1oc2ccccc2c1NC(=O)c1c(F)cccc1F	8.2%	-4.0%	i	-2.7%	?	?
Oc1ccc(/C=N/Nc2nccnc2Cl)c(O)c1	?	1.7%	?	-19.1%	3.26µM*	3.26µM*
COc1ccc(NC(=O)CSC2=Nc3ccccc3C3=NC(CCC(=O)NC4CCCCC4)C(=O)N23)cc1 (configuration not stated)	nt	-6.5%	nt	-2.0%	-25.7%	?
CCCc1nnc(NC(=O)c2cc(=O)c3cc(C)c(C)cc3o2)s1	11.0%	-8.2%	i	-1.9%	-19.5%	3.6%
O=C(NCCCN1CCOCC1)NC1CCCCC1	3.9%	10.0%	i	2.6%	?	-5.0%
CC(=O)c1ccc(OCC(=O)NC(=O)NC2CCCCC2)cc1	-28.8%	-17.4%	i	3.2%	16.4µM*	23.1µM*
COCCN(CC(=O)Nc1cccc(C)c1C)C(=O)Cn1c(=O)cnc2ccccc21	2.5%	1.2%	i	-1.6%	5.7%	7.6%
N#Cc1ccccc1NC(=O)CC1CCCCC1	10.9%	20.6%	i	-3.9%	0.3%	-15.8%
CCc1ccccc1NC(=O)Cn1c2ncccc2c(=O)n1-c1ccccc1	-29.2%	13.8%	i	-6.6%	-19.4%	-21.5%
CCOC1=C2CN(S(=O)(=O)c3ccc(C)cc3)[C@H](c3ccccc3)C[C@@H]2N(S(=O)(=O)c2ccc(C)cc2)[C@H](c2cccc(C)c2)C1	7.7%	?	i	-27.8%	-21.7%	-6.2%
Cc1ccc(Cl)cc1NS(=O)(=O)c1ccc(N2CCCCS2(=O)=O)cc1	nt	14.5%	nt	-7.3%	11.6µM*	?
Cc1nnsc1NC(=O)OCc1ccc(C(C)(C)C)cc1	0.0%	?	i	-24.5%	8.2µM*	14.6µM*
O=C(CSCC(=O)NN=Cc1ccccc1O)NN=Cc1ccccc1O	?	-20.9%	?	-9.6%	5.8µM*	5.8µM*
COc1ccc(S(=O)(=O)N(CC(=O)Nc2cc(Cl)ccc2C)Cc2ccccc2)cc1OC	-23.4%	?	?	-35.8%	?	14.6µM*
COc1ccc(Cc2nc3ccccc3[nH]2)cc1OC	-31.8%	4.2%	i	8.5%	-28.1%	-16.0%
Cn1c(/C=C/c2ccc(Br)cc2)c([N+](=O)[O-])c(=O)n(C)c1=O	?	?	?	-62.8%	11.6µM*	8.2µM*
COc1ccc(CNC(=O)c2ccc(NC(=O)C3=CSCCO3)cc2)cc1	nt	6.3%	i	-5.5%	13.5%	?
CCOc1cc(CNC(=O)CSc2n[nH]c(-c3ccccc3)n2)cc(OCC)c1OCC	nt	?	nt	-33.7%	?	20.6µM*
